Records with an inconclusive call do not appear. The source made the active and inactive calls. Rule for the calls: active = hit-call score of the fitted dose curve at least 0.9, where 1 is the maximum; inconclusive = response in the unintended direction; inactive = score below 0.9.

A word on the AC50: it is the midpoint of the concentration-response curve, whichever way the signal moves.

Oxysterols receptor LXR-alpha (Homo sapiens), sequence (Q13133 whole entry, looked up, the tested form may be a part): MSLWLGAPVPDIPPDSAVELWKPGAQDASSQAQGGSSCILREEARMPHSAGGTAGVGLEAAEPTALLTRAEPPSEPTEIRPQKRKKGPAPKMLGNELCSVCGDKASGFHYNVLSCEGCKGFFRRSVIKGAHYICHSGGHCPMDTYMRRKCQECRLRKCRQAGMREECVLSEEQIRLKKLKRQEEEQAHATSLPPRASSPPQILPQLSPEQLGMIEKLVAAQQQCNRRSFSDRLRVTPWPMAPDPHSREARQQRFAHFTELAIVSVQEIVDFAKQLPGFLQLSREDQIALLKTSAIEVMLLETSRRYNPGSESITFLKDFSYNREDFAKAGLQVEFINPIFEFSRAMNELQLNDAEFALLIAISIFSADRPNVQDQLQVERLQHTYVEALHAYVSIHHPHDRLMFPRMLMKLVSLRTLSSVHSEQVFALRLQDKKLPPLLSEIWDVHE

The target of the experiment is Oxysterols receptor LXR-alpha (Homo sapiens) (UniProt Q13133). Kind of experiment: ATG_LXRa_TRANS: Attagene TRANS-FACTORIAL HepG2 Assay for human Liver X Receptor alpha (LXRa) (AID 2282980). The conditions noted are these: HepG2 Attagene TRANS reporter, LXRa transactivation. The gist of the method:
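Read-out: reporter transcript levels by RT-PCR plus capillary electrophoresis, fluorescence intensity. Transiently transfected HepG2, exogenous NR-GAL4 chimera, GAL4-UAS reporters; 24 h compound exposure. Activity = increase over DMSO negative control.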
For the molecule `[Co]`, the molecule was called inactive.
On the same count and under the same terms, with `O=C(CC(=O)C(F)(F)C(F)(F)F)C(F)(F)F` the entry was “inactive”; with `O=C(O)C(F)(F)C(F)(F)C(F)(F)C(F)(F)C(F)(F)C(F)(F)C(F)(F)C(F)(F)Cl`, “inactive”.
Consider `FC(F)(F)C(F)(F)C(F)(F)C(F)(F)C(F)(F)C(F)(F)C(F)(F)Br`, for which the outcome was inactive.
For `CCN(Cc1cccc(S(=O)(=O)O)c1)c1ccc(C(=C2C=CC(=[N+](CC)Cc3cccc(S(=O)(=O)O)c3)C=C2)c2ccc(O)cc2S(=O)(=O)[O-])cc1`, the call was inactive.
On to `O=C(O)C(F)(F)C(F)(F)F`, for which the molecule was called inactive.
In the case of `C#C[C@]1(O)CC[C@H]2[C@@H]3CCc4cc(OC)ccc4[C@H]3CC[C@@]21C`, the molecule was called inactive.
Consider `OCCCC(F)(F)C(F)(F)C(F)(F)F`, for which the molecule was called inactive.
Still for that read-out and setting: with `O=C(O)C(F)(F)C(F)(F)C(F)(F)C(F)(F)F` the entry was “inactive”; with `O=C(O)C(F)(F)C(F)(F)C(F)(F)C(F)(F)C(F)(F)C(F)(F)C(F)(F)C(F)(F)C(F)(F)C(F)(F)C(F)(F)C(F)(F)C(F)(F)F`, “inactive”; with `O=C(O)C=C(C(F)(F)F)C(F)(F)F`, “inactive”.
On to `O=S(=O)(O)c1ccc2ccccc2c1`, for which the molecule was classed as inactive.
Still for that read-out and setting: with `CC/C=C\CCOC(=O)c1ccccc1` the entry was “inactive”.
With `CCCCOc1ccc(N)cc1`, the call was inactive.
As for `CC/C=C\CCOC(C)=O`, the outcome was inactive.
Still for that read-out and setting: with `FC(F)(F)C(F)(F)C(F)(F)C(F)(F)C(F)(F)C(F)(F)CCS` the entry was “inactive”.
Turning to `O=C(O)C(F)(F)C(F)(F)C(F)(F)C(F)(F)C(F)(F)C(F)(F)C(F)(F)C(F)(F)C(F)(F)C(F)F`, the AC50 is 50 µM (active).
Consider `c1ccc(B(c2ccccc2)c2ccccc2)cc1`, for which the molecule was classed as inactive.
`FC(F)(F)C(F)(F)C(F)(F)N(C(F)(F)C(F)(F)C(F)(F)F)C(F)(F)C(F)(F)C(F)(F)F`: the call was inactive.
For `O=S(=O)(O)C(F)(F)C(F)(F)C(F)(F)C(F)(F)C(F)(F)C(F)(F)C(F)(F)F`, the result was inactive.
As to `O=C(O)C(F)(F)C(F)(F)C(F)(F)F`, the outcome was inactive.
Regarding `OCCCC(F)(F)C(F)(F)C(F)(F)C(F)(F)C(F)(F)C(F)(F)C(F)(F)F`, the molecule was classed as inactive.
With `FC(F)(F)C(F)(F)C(F)(F)CI`, the molecule was called inactive.
With `FC(F)(F)C(F)(F)C(F)(F)C(F)(F)C(F)(F)C(F)(F)C(F)(F)C(F)(F)F`, the call was inactive.
For `CCCCCC=O`, the outcome was inactive.
For `CC(CCl)OP(=O)(OC(C)CCl)OC(C)CCl` (stereo not drawn), the molecule was classed as inactive.
With `C=CC(F)(F)C(F)(F)C(F)(F)C(F)(F)C(F)(F)C(F)(F)C(F)(F)C(F)(F)C=C`, the result was inactive.
Turning to `O=S(=O)(OCCOC(F)(F)F)C(F)(F)F`, the molecule was classed as inactive.

(Values after PubChem BioAssay (EPA / NIEHS).)
